Assay results from PubChem BioAssay (NCATS).
Inconclusive results are not listed. A call without a number means that no potency is given here. Activity calls are given as the source filed them. Calls come from the whole dose curve; as a rule, active = well fitted curve in the direction sought with a large enough effect; inconclusive = small, poorly fitted or top-dose-only effect, or another doubt; inactive = no such curve, though single readings can be large; an effect the other way counts as inactive or inconclusive.

Target: Glutaminase kidney isoform, mitochondrial (Homo sapiens) (UniProt O94925)
Sequence (O94925 whole entry, looked up, canonical isoform): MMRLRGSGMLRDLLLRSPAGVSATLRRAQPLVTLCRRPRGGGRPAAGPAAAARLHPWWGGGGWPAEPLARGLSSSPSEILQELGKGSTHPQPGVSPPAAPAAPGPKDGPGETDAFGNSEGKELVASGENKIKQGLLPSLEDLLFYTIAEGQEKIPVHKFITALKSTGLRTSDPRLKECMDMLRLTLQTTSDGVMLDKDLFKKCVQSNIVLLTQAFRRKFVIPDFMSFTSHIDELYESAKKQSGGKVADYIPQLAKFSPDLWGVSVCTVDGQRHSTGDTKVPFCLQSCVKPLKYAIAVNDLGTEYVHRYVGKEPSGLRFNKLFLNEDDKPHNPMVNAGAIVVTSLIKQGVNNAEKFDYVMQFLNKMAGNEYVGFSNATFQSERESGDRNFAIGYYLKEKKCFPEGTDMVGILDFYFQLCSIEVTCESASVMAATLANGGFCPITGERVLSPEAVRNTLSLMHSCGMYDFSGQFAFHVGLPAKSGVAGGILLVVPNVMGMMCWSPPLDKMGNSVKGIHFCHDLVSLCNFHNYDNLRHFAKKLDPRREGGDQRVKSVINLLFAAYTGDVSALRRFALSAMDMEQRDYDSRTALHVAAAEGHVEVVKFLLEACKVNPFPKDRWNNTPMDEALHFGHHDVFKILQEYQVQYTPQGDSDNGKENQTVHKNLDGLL
Assay: qHTS for Inhibitors of Glutaminase (GLS): LOPAC Validation (AID 624146); note: nearly all actives have a fitted effect of over 60% in size; note: potency is the fitted concentration of half-maximal effect
Conditions: glutaminase enzyme activity inhibition; series mostly up to 46.1 µM
Summary of the method: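 Assay buffer: 45 mM KH2PO4 pH 8.2, 0.02% Tween-20. hKGA acts on L-glutamine (1 mM solution added); product glutamate is reported by an oxidase/peroxidase Amplex Red coupling, with fluorescence taken at baseline and 30 min.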

Row | SMILES | Potency
1 | CCCn1c(=O)c2c(ncn2C)n(CCC)c1=O | inactive
2 | NC1(C(=O)O)CCCCC1 | inactive
3 | CCN(CC)CCCCCCCCOC(=O)c1cc(OC)c(OC)c(OC)c1 | inactive
4 | CC1CNCCN1S(=O)(=O)c1cccc2cnccc12 (stereo unspecified) | inactive
5 | Clc1nccc2c1ccc1ccccc12 | inactive
6 | NCCS(=O)O | inactive
7 | CN(C)C(=O)/N=N/C(=O)N(C)C | inactive
8 | O=[N+]([O-])c1cccc2cn[nH]c12 | inactive
9 | C=C1C(=O)O[C@@H]2[C@H]3O[C@]3(C)CCC=C(C)CC[C@@H]12 | inactive
10 | NCCCCN=C(N)N | inactive
11 | Nc1ccc(-c2ccc3ccccc3n2)cc1 | inactive
12 | C=CCn1c(=O)c2c(nc(-c3ccc(S(=O)(=O)O)cc3)n2C)n(C)c1=O | inactive
13 | Nc1ncnc2c1ncn2C1CCCO1 (stereo unspecified) | inactive
14 | Oc1ccc(Cn2cc[nH]c2=S)cc1 | inactive
15 | CNC(=O)c1cc2c(cn1)[nH]c1ccccc12 | inactive
16 | CSC(N)=NCCC[C@H](N)C(=O)O | inactive
17 | COc1ccccc1N1CCN(CCCNc2c(C)c(=O)n(C)c(=O)n2C)CC1 | inactive
18 | CNc1cc(NS(=O)(=O)c2ccc(N)cc2)nc(NC)n1 | inactive
19 | NC(N)=NC(N)=Nc1cccc(Cl)c1 | inactive
20 | O=C(O)C1CN(CCCP(=O)(O)O)CCN1 (stereo unspecified) | inactive
21 | Nc1ccc(-c2nc3ccc(-c4nc5ccc(N)cc5[nH]4)cc3[nH]2)cc1 | 5010 nM (active)
22 | O=C(O)Cc1c[nH]c2ccc(O)cc12 | 1580 nM (active)
23 | CCN(CC)CCOC(=O)c1cc(Cl)c(N)cc1OC | inactive
24 | CSC(=N)N | inactive
25 | CCCCOC(=O)NS(=O)(=O)c1sc(CC(C)C)cc1-c1ccc(Cn2c(CC)nc3c(C)cc(C)nc32)cc1 | inactive
26 | COc1cc2c(CCNC(C)=O)c[nH]c2cc1O | 2000 nM (active)
27 | N[C@@H](Cc1ccc(O)c(I)c1)C(=O)O | inactive
28 | N[C@@H](CCCC(=O)O)C(=O)O | inactive
29 | NS(=O)(=O)c1cccc2c1c([N+](=O)[O-])cc1nc(O)c(O)nc12 | inactive
30 | NC(N)=N[C@@H](CCC(=O)O)C(=O)O | inactive

Test system: not listed separately
Assay: qHTS of Trypanosoma Brucei Inhibitors: LOPAC Validation (AID 624147)
Conditions: purified enzyme assay, luminescence, 45 min; series mostly up to 57.5 µM
Summary of the method: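 Screened from lowest to highest concentration, compounds were pinned into TbPYK/substrate mixtures, and ADP (130 uM final) was added. Plates sat at room temperature for 45 min prior to Kinase-Glo Plus detection by luminescence.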

Row | SMILES | Potency
31 | C=CCN1CCc2c(cc(O)c(O)c2Cl)C(c2ccccc2)C1 (stereo unspecified) | inactive
32 | N[C@@H](Cc1c[nH]c2ccccc12)C(=O)O | inactive
33 | NC(C(=O)N[C@@H]1C(=O)N2C(C(=O)O)=C(Cl)CS[C@H]12)c1ccccc1 (stereo partly specified) | inactive
34 | CC1=C(C(=O)O)N2C(=O)[C@@H](NC(=O)C(N)C3=CCC=CC3)[C@H]2SC1 (stereo partly specified) | inactive
35 | CCCN(CCc1ccccc1)C1CCc2c(O)cccc2C1 (stereo unspecified) | inactive
36 | N#CC(C#N)=C(N)/C(C#N)=C/c1ccc(O)cc1 | inactive
37 | O=C(O)c1ccccc1Nc1cccc(OCc2ccc3ccccc3n2)c1 | inactive
38 | Oc1cc(O)c2c(c1)O[C@H](c1ccc(O)c(O)c1)[C@@H](O)C2 | inactive

Target: Glucagon-like peptide 1 receptor (Homo sapiens) (UniProt P43220)
Sequence (P43220 whole entry, looked up): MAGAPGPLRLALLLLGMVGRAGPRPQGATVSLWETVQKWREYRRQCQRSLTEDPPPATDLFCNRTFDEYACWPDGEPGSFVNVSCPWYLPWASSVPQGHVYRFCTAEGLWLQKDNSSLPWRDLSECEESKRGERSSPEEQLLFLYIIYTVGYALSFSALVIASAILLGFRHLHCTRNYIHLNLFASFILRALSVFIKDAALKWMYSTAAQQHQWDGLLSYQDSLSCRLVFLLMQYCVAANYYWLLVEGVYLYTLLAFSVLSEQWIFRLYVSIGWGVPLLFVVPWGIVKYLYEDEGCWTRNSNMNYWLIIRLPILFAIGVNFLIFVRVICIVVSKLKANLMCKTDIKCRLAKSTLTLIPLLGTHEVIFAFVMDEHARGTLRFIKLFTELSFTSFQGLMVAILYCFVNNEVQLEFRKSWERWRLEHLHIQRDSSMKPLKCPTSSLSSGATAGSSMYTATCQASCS
Assay: qHTS of GLP-1 Receptor Agonists: LOPAC Validation (AID 624148);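 note: higher luminescence signal means agonism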
Conditions: GLP-1R agonist cell assay; series mostly up to 46.1 µM
Summary of the method: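 HEK293 cells stably co-expressing GLP-1R and a cAMP-responsive luciferase reporter, plated 12 hours before compound, then incubated 4-6 hr at 37 deg C. Luminescence read 12 min after detection reagent.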

Row | SMILES | Potency
39 | CCCn1c(=O)c2c(ncn2C)n(CCC)c1=O | inactive
40 | C=CCN1CCc2c(cc(O)c(O)c2Cl)C(c2ccccc2)C1 (stereo unspecified) | inactive
41 | NC1(C(=O)O)CCCCC1 | inactive
42 | CCN(CC)CCCCCCCCOC(=O)c1cc(OC)c(OC)c(OC)c1 | inactive
43 | CC1CNCCN1S(=O)(=O)c1cccc2cnccc12 (stereo unspecified) | inactive
44 | Clc1nccc2c1ccc1ccccc12 | inactive
45 | NCCS(=O)O | inactive
46 | N[C@@H](Cc1c[nH]c2ccccc12)C(=O)O | inactive
47 | O=[N+]([O-])c1cccc2cn[nH]c12 | inactive
48 | C=C1C(=O)O[C@@H]2[C@H]3O[C@]3(C)CCC=C(C)CC[C@@H]12 | inactive
49 | NCCCCN=C(N)N | inactive
50 | Nc1ccc(-c2ccc3ccccc3n2)cc1 | inactive
51 | C=CCn1c(=O)c2c(nc(-c3ccc(S(=O)(=O)O)cc3)n2C)n(C)c1=O | inactive
52 | Oc1ccc(Cn2cc[nH]c2=S)cc1 | inactive
53 | CSC(N)=NCCC[C@H](N)C(=O)O | inactive
54 | NC(C(=O)N[C@@H]1C(=O)N2C(C(=O)O)=C(Cl)CS[C@H]12)c1ccccc1 (stereo partly specified) | inactive
55 | CC1=C(C(=O)O)N2C(=O)[C@@H](NC(=O)C(N)C3=CCC=CC3)[C@H]2SC1 (stereo partly specified) | inactive

Row | SMILES | Potency
56 | COc1ccccc1N1CCN(CCCNc2c(C)c(=O)n(C)c(=O)n2C)CC1 | inactive
57 | CNc1cc(NS(=O)(=O)c2ccc(N)cc2)nc(NC)n1 | inactive
58 | CCCN(CCc1ccccc1)C1CCc2c(O)cccc2C1 (stereo unspecified) | inactive
59 | NC(N)=NC(N)=Nc1cccc(Cl)c1 | inactive
60 | O=C(O)C1CN(CCCP(=O)(O)O)CCN1 (stereo unspecified) | inactive
61 | Nc1ccc(-c2nc3ccc(-c4nc5ccc(N)cc5[nH]4)cc3[nH]2)cc1 | inactive
62 | O=C(O)Cc1c[nH]c2ccc(O)cc12 | inactive
63 | CSC(=N)N | inactive
64 | N#CC(C#N)=C(N)/C(C#N)=C/c1ccc(O)cc1 | inactive
65 | CCCCOC(=O)NS(=O)(=O)c1sc(CC(C)C)cc1-c1ccc(Cn2c(CC)nc3c(C)cc(C)nc32)cc1 | inactive
66 | N[C@@H](Cc1ccc(O)c(I)c1)C(=O)O | inactive
67 | N[C@@H](CCCC(=O)O)C(=O)O | inactive
68 | NS(=O)(=O)c1cccc2c1c([N+](=O)[O-])cc1nc(O)c(O)nc12 | inactive
69 | O=C(O)c1ccccc1Nc1cccc(OCc2ccc3ccccc3n2)c1 | inactive
70 | NC(N)=N[C@@H](CCC(=O)O)C(=O)O | inactive
71 | Oc1cc(O)c2c(c1)O[C@H](c1ccc(O)c(O)c1)[C@@H](O)C2 | inactive
